This is part of a sample that, as a whole, favours compounds with a hit. Of some 83,000 tested, about 20% had one in any assay.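 Results are percent growth after 48 hours of single-concentration exposure. 100 means growth as in untreated cells, lower positive values show inhibition; negative values down to -100 show cell death.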 Values without a mark were called inactive. Active and inactive are the calls of the source. How the source made its calls: active means growth percent below 10; inactive means the rest.
Tests used:
Assay in all cases: NCI-60 one-dose screen, 48 h (100 = growth as untreated, 0 = no growth, -100 = all killed)
Conditions in all cases: 10 µM unless noted
NCI-H23 lung = test system: NCI-H23 lung
NCI-H226 lung = test system: NCI-H226 lung
NCI-H322M lung = test system: NCI-H322M lung
HOP-62 NSCLC = test system: HOP-62 NSCLC
NCI-H460 lung = test system: NCI-H460 lung
HOP-92 NSCLC = test system: HOP-92 NSCLC
NCI-H522 lung = test system: NCI-H522 lung
A549/ATCC NSCLC = test system: A549/ATCC NSCLC
786-0 renal = test system: 786-0 renal
COLO 205 colon = test system: COLO 205 colon
DU-145 prostate = test system: DU-145 prostate
K-562 leukemia = test system: K-562 leukemia
MALME-3M melanoma = test system: MALME-3M melanoma
MDA-MB-231 breast = test system: MDA-MB-231 breast
RXF 393 renal = test system: RXF 393 renal
SF-268 CNS = test system: SF-268 CNS
SF-295 CNS = test system: SF-295 CNS
SF-539 CNS = test system: SF-539 CNS
UACC-257 melanoma = test system: UACC-257 melanoma
M14 melanoma = test system: M14 melanoma

Row | Compound | growth (NCI-H23 lung) | growth (NCI-H226 lung) [%] | growth (NCI-H322M lung) | growth (HOP-62 NSCLC) | growth (NCI-H460 lung) | growth (HOP-92 NSCLC) | growth (NCI-H522 lung) | growth (A549/ATCC NSCLC) [%] | growth (786-0 renal) [%] | growth (COLO 205 colon) | growth (DU-145 prostate) | growth (K-562 leukemia) | growth (MALME-3M melanoma) | growth (MDA-MB-231 breast) | growth (RXF 393 renal) | growth (SF-268 CNS) [%] | growth (SF-295 CNS) | growth (SF-539 CNS) | growth (UACC-257 melanoma) | growth (M14 melanoma)
1 | COc1cc(CNC(=O)/C=C/C=C/c2ccc3c(c2)OCO3)ccc1OCc1cn(-c2ccc(C)c(C)c2)nn1 | 66.8% | 47.8 | 82.3% | 92.5% | 85% | -4.29% (active) | 59.5% | 80.4 | 106 | 80.5% | 85.9% | 68.6% | 75.1% | 78.7% | 47.6% | 107 | 94.8% | 55.8% | 65% | 61.4%
2 | COc1ccc(CC(C#N)c2cc3ccccc3[nH]2)cc1 (stereo not given) | 87.1% | 90.6 | 92.9% | 89% | 97.2% | 49.7% | 84.3% | 86.3 | 94.7 | 99.8% | 101% | 80.5% | 89.3% | 82.3% | 94.1% | 90.7 | 94.1% | 97.5% | 94.3% | 84.2%
3 | COc1cc(OC)c2sc(-c3ccc(-n4cncc4-c4ccc(OC)c(OC)c4)cc3)nc2c1 | 66.1% | 66.7 | 92.3% | 83.2% | 23.3% | 39.4% | 50.5% | 45.6 | 74.5 | 48.3% | -4.76% (active) | 65.5% | 73.1% | 68% | 12.1% | 60.5 | 48.8% | 66.5% | 71.5% | 67.6%
4 | O=C(CCCCC1CCSS1)Nc1ncnc2n[nH]c(-c3ccc(Oc4ccccc4)cc3)c12 (stereo not given) | 59.2% | 94.2 | 79.5% | 65.6% | 2.83% (active) | 97.9% | 70.3% | 37 | 117 | 88.9% | 65.6% | 9.6% (active) | 109% | 68.3% | 113% | 72.4 | 102% | 106% | 95.2% | -62.8% (active)
5 | O=C1/C(=C/c2ccc(Cl)cc2)COc2ccc(O)cc21 | 90.9% | 98.8 | 94.8% | 102% | 102% | 95.9% | 13.9% | 89 | 64.2 | 78.2% | 89.7% | 2.41% (active) | 94.9% | 86% | 97.9% | 79.3 | 101% | 88.1% | 104% | 86%
6 | COc1ccc(-c2csc(N(C(=O)N3CCN(c4cc5c(cc4F)c(=O)c(C(=O)O)cn5C4CC4)CC3)c3ccccc3)n2)cc1 | 4.28% (active) | 28.5 | 4.9% (active) | 9.2% (active) | 3.65% (active) | -18.1% (active) | -21.8% (active) | 13.6 | 19.6 | 17.9% | 17.6% | 14% | 9.18% (active) | 28.3% | 35.8% | 22.9 | 3.69% (active) | 9.1% (active) | 12.4% | 26.6%
7 | N#Cc1c(NC(=O)c2ccccc2)sc2c1CCC(=O)C2 | 5.05% (active) | 14.7 | 71.9% | 40.7% | 16.3% | -22.9% (active) | -12.7% (active) | 52.7 | 25.9 | -46.4% (active) | 40.7% | 4.06% (active) | -12.9% (active) | -11.3% (active) | -1.37% (active) | 16 | 21.7% | -28.4% (active) | 2.08% (active) | 14%
8 | N#Cc1cccc(F)c1 | 106% | 109 | 115% | 110% | 118% | 113% | 102% | 109 | 101 | 114% | 125% | 94.4% | 110% | 101% | 114% | 110 | 109% | 88.9% | 110% | 102%
